According to PubChem BioAssay AID639 (Emory University Molecular Libraries Screening Center, 2007):
Out of some 86,000 compounds screened, about 1,200 (1.4%) were called active. The sample holds actives, similar compounds and a random draw of the others, so the mix is not that of the screen. Rule as the data show it: active = activity above about 200%; inactive = the rest.

molecular target: Estrogen receptor (Homo sapiens) (UniProt P03372); assay: enhancers of ERα–SRC-1 coactivator binding, primary screen, biochemical, TR-FRET, ERα LBD, low estradiol (AID 639); conditions: TR-FRET ERalpha-LBD/SRC-Cy5 coactivator binding, 2 h; at 25.6 µM; hits give high values; 100 = basal binding, no effect;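 also: binding measured in presence of low estradiol as agonist stimulus; 0% = peptide alone without receptor and 100% = receptor with peptide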
Sequence (P03372 whole entry, looked up, the tested form may be a part): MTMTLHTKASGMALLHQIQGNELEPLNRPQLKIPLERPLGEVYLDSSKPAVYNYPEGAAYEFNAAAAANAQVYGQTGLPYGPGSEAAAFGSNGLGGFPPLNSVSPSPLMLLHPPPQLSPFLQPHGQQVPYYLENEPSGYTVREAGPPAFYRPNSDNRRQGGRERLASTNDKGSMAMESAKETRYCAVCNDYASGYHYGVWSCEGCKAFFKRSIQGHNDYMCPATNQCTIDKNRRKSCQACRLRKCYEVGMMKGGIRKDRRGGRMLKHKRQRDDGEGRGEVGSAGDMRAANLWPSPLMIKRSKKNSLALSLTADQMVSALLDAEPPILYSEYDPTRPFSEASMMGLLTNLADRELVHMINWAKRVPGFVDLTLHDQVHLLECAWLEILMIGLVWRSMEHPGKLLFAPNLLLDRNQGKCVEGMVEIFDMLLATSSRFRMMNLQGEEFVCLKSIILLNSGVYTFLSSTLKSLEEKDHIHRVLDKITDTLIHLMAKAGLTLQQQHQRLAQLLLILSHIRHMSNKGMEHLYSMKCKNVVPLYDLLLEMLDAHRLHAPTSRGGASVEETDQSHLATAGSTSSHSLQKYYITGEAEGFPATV

Coactivator binding (% of control), inactive:
CC(=O)Oc1ccc(NC(=O)CCC2CCCCC2)c(C(=O)O)c1 105%, COc1cc(OC)c(NC(=O)c2ccc(Br)o2)cc1Cl 112%, CCn1c(COc2ccccc2)nnc1SCC(=O)Nc1ccc2c(c1)OCCO2 115%, Fc1ccc(-n2c(Cc3ccccc3)nnc2SCc2nc(-c3ccc(Cl)cc3)no2)cc1 95.3%, CCN1C(=O)/C(=C\N2CCOCC2)SC1=S 93%, CCS(=O)(=O)c1ccc2oc(SCC(=O)N3c4ccccc4CC3C)nc2c1 (stereo not given) 98%, COC(=O)C(C(=O)Nc1cccc(C)n1)C1CCCCCC1 (stereo not given) 76.6%, CC(=O)Nc1ccc(S(=O)(=O)NCCc2ccccc2)cc1 98.9%, CCn1c(=O)cc(OCC(=O)NCCCN2CCN(c3cccc(Cl)c3)CC2)c2ccccc21 107%, O=C(O)CSc1nccn1-c1cccc(Cl)c1 100%, Cc1cccc(S(=O)(=O)CC(=O)Nc2nc(-c3ccccc3)cs2)c1 103%, CCN1CCN(c2ncnc3c2oc2nc(C)c4c(c23)CC(C)(C)OC4)CC1 95.8%, O=c1[nH]c(SCc2ccccc2)nnc1-c1ccccc1 103%, CCN(CC)C(=O)CSc1nnc(-c2cccc(OC)c2)o1 105%, COCCNC(=O)C(c1ccc(C)o1)N(Cc1cccs1)C(=O)c1snc(C(N)=O)c1N (stereo not given) 117%, COc1ccc2c(c1)cc1n2CCN=C1NN 90.7%, COC(=O)CSc1nc(C)c2ccc(OC)cc2n1 100%, CCc1nc(N2CCN(c3nc(C)cc(C)n3)CC2)c2oc3ccccc3c2n1 155%, CCn1c(Cc2ccccc2)nnc1SCC(=O)Nc1ccccc1 122%, CCCC1(C(=O)OCC)NC(c2ccc(N(C)C)cc2)C2C(=O)N(c3ccc4c(c3)OCCO4)C(=O)C21 (stereo not given) 117%, CCc1nnc(NC(=O)CCC(=O)NCc2ccccc2OC)s1 76.9%, O=C(c1ccc2c(c1)OCO2)N1CCN(C(=O)c2ccco2)CC1 103%, O=S(=O)(NC1CCCCC1)c1ccc(F)c2ccccc12 91.4%, CCc1ccc(NC(=O)CSc2nnc(-c3cnccn3)n2Cc2ccco2)cc1 148%, CC1Cc2ccccc2N1C(=O)CSc1nc2ccccc2o1 (stereo not given) 111%, CCOc1ccc(-c2nnn(CC(=O)N3CCN(c4ccc(OC)cc4)CC3)n2)cc1OCC 87.8%, COc1ccc(N2CCN(Cc3ccc(Br)s3)CC2)cc1 108%, O=C1/C(=C/c2cccs2)CCc2ccccc21 66.3%, COc1ccc(N(CC(=O)NC2CCCCC2)C(=O)CNC(=O)c2ccco2)c(OC)c1 113%, Cc1nc2c(-c3ccc(F)cc3)c(C)nn2c(C)c1CCC(=O)NCc1ccco1 96.1%, CC1(C)CC(=O)C=C(N2CCCC2)C1 101%, CCOc1ccccc1NC(=O)C1CCCN(C(=O)Nc2ccccc2)C1 (stereo not given) 92.4%, CCn1c(CNC(=O)c2ccccc2)nnc1SCC(=O)N1CCN(c2ccccc2)CC1 106%, CO/N=C(/CS(=O)(=O)c1ccc(Br)cc1)c1ccc(OC)cc1 94.8%, C#CCN(N(C)c1ncc(C(F)(F)F)cc1Cl)S(=O)(=O)c1ccc2ccccc2c1 165%, O=C(C(NS(=O)(=O)c1cccc2nsnc12)c1ccccc1)N1CCN(c2ccccc2)CC1 (stereo not given) 102%, COc1cccc(NC(=O)Cc2ccc(C)cc2)c1 96.3%, COC(=O)c1nc2ccccc2s1 116%, CCCc1nc(NCc2ccc3c(c2)OCO3)c2nnn(Cc3ccccc3Cl)c2n1 118%, Cc1ccc(C)c(NC2=NCC(=O)N2c2ccc3c(c2)OCCO3)c1 103%, CS(=O)(=O)N(CC(=O)N1CCN(c2cccc(Cl)c2)CC1)c1ccccc1 118%, Cc1cccc(-n2ncc3c(N4CCc5ccccc54)ncnc32)c1 137%, Cc1ccc(C2=CSC3=NS(=O)(=O)CCN23)cc1C 100%, CCOC(=O)c1csc(NC(=O)c2ccc(S(=O)(=O)N3CCCC3)cc2)n1 108%, COc1ccc(-c2nnc(SCC(=O)c3cccs3)o2)c(OC)c1 94.7%, CC(=O)c1ccc(-n2nnnc2SCC(=O)N2CCN(C(=O)c3ccco3)CC2)cc1 102%, O=c1c2ccccc2nc2n1C1(CCCCC1)Cc1ccccc1-2 109%, Cc1cc(NC(=O)CCC(=O)N(CC(=O)NCC2CCCO2)c2ccccc2C)no1 (stereo not given) 101%, COC(=O)COc1ccc(S(=O)(=O)N2CCOCC2)cc1 108%, CSc1nnc2c(n1)OC(c1cn(C)c3ccccc13)N(C(C)=O)c1ccccc1-2 (stereo not given) 120%, CCOc1ccccc1C1C(C(=O)OC)=CN(C)C=C1C(=O)OC 93.7%, COCCn1c(SCc2nnc(-c3ccc(OC)c(OC)c3)o2)nc2sc3c(c2c1=O)CCC3 94.4%, CC(C)c1nc(-c2ccccn2)no1 105%, CCOc1cc(C(=O)Nc2c(C)ccc3nsnc23)cc(OCC)c1OCC 78.1%, Cc1cccc(-n2nc3c(c2NC(=O)c2ccc(Br)o2)CSC3)c1C 129%, COc1ccccc1N1CC(O)=C(c2nc3ccccc3s2)C1=N 87.9%, CCN1CCN(Cc2c(O)ccc3c(=O)c(-c4ccc(OC)c(OC)c4)c(C(F)(F)F)oc23)CC1 109%, CC(C)C[C@@H](N)c1nnc(SCC(=O)c2ccc(Cl)cc2)o1 100%, Cc1ccc(-c2csc(SCC(=O)Nc3cc(C)on3)n2)cc1 98.5%, CCOc1cc2[nH]c(=S)n(Cc3ccc(C(=O)NCCOC)cc3)c(=O)c2cc1OCC 163%, O=C(Nc1cccc(-c2nc3ncccc3o2)c1)c1ccco1 108%, COc1ccc(NC(=O)CSc2nnc(-c3cccs3)n2Cc2ccco2)cc1OC 95.3%, Fc1ccc(-c2ccc(-c3nn4c(-c5ccco5)nnc4s3)o2)cc1 84.9%, CC(Oc1ccc(Cl)cc1)C(=O)OCC(=O)Nc1ncc(Cl)cc1Cl (stereo not given) 103%, CCCOc1ccc(N2C(=O)CC(N(CCc3ccc(S(N)(=O)=O)cc3)C(C)=O)C2=O)cc1 (stereo not given) 126%, Cc1cccc(C)c1NC(=O)CSc1nnc(-c2ccccc2)n1Cc1ccc2c(c1)OCO2 98.5%, Cc1ccc(NC(=S)NC(NC(=O)Cc2cccc3ccccc23)C(Cl)(Cl)Cl)cc1 (stereo not given) 77.9%

Coactivator binding (% of control), active:
CCOc1nc(-c2ccc(OC)cc2)ccc1-c1noc(-c2cc(OC)c(OC)c(OC)c2)n1 239%, CC(Oc1ccc(Cl)cc1)C(=O)Nc1ncccn1 (stereo not given) 220%, COc1ccc(S(=O)(=O)N2CCOCC2)cc1C(=O)Nc1nc2ccccc2s1 206% [fluorescence artefact?], CSc1ccc(-c2c(C#N)c(N)nc3c2c(C)nn3-c2ccccc2)cc1 210% [fluorescence artefact?], CSc1nc(N)c(C#N)c(-c2ccccc2Cl)c1C#N 214% [fluorescence artefact?], C/C(O)=C\c1nc(=O)c2c(C)cc(C)nc2n1-c1ccccc1 297% [fluorescence artefact?], COCCn1c(C)cc(C(=O)CSc2ncnc3sc4c(c23)CCC4)c1C 409% [fluorescence artefact?], Cc1ccc(Cn2c(NC(=O)c3ccco3)nc3ccccc32)cc1 316%, Cc1ccc2cc(C#N)c(SCC(=O)NCC3CCCO3)nc2c1C (stereo not given) 240% [fluorescence artefact?], CCOc1ccc(CC(=O)Nc2ccc(S(=O)(=O)Nc3cc(C)on3)cc2)cc1OCC 311% [fluorescence artefact?], O=c1c(-c2ccc3c(c2)OCCO3)c(C(F)(F)F)oc2cc(O)cc(O)c12 346% [fluorescence artefact?], O=C(Oc1ccc(-c2nc(-c3ccccn3)no2)cc1)c1ccccc1 210%, CCOC(=O)c1cnc(-n2nc(C)cc2C)nc1Nc1cccc(C(C)=O)c1 868% [fluorescence artefact?], O=C(NCCCN1CCCCCC1)c1ccc(N2CCCC2=O)cc1 588% [fluorescence artefact?], COc1ccc(-n2ncc3c(N4CCc5ccccc54)ncnc32)cc1 200% [fluorescence artefact?], CSc1nnc2c(n1)OC(c1ccsc1)N(C(C)=O)c1ccccc1-2 (stereo not given) 348%, Nn1cnnc1N/N=C/c1cc([N+](=O)[O-])c(Cl)cc1Cl 600% [fluorescence artefact?], COc1ccc(-c2nnc(SCC(=O)c3ccc4c(c3)OCCO4)o2)cc1 335% [fluorescence artefact?]
